Source: PubChem BioAssay AID1508625 (Wald Lab, School of Medicine, Case Western Reserve …, 2021)

Assay: enhancers of NK cell killing of ovarian tumor cells, primary screen, imaging, OVCAR3, primary NK cells, calcein-AM imaging (AID 1508625);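 also: compound given to NK cells 16 h before adding targets at 1.5 to 1 ratio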
Details: OVCAR3 lysis by primary NK cells, at 5 µM; z-score: measured here: robust Z-score, single-point normalisation

SMILES | corrected activity, negative = more killing [%] | z-score
Cc1ccc(C(=O)Nc2cccc(C(=O)O)c2)cc1S(=O)(=O)Nc1ccc(Br)cc1 | -15 | -3.16
CCc1ccc(NS(=O)(=O)c2ccc3[nH]cc(C(=O)N(C)Cc4ccccc4)c(=O)c3c2)cc1 | -2.32 | -0.569
O=C1NN(c2cccc(Cl)c2)C(=O)C1=Cc1cc(Cl)ccc1O | -4.57 | -1.45
Cc1cc(OCCCN2CCCCCC2)ccc1[N+](=O)[O-] | 0.702 | 0.391
CCOc1ccc(-n2c(=O)c3c(C)c(C)sc3n(CC(=O)N3CC(C)CC(C)C3)c2=O)cc1 (stereo unspecified) | -4.39 | -1.25
O=C(Nc1cccc(-c2nc3ccccc3o2)c1)C1CCCCC1 | -2.15 | -0.667
Cc1cc(Nc2cccc(C(=O)O)c2)n2ncnc2n1 | 1.47 | 0.457
CC1=C(C(=O)OC(C)C(C)(C)C)C(c2ccccc2)NC(=O)N1 (stereo unspecified) | -4.55 | -1.71
CCC(C)NC(=O)c1ccc2c(=O)n(Cc3ccccc3OC)c(=S)[nH]c2c1 (stereo unspecified) | -7.22 | -1.91
CCN(CC)c1ccc(C=NS(=O)(=O)c2ccc(C)cc2)cc1 | -5.15 | -2.76
COC(=O)c1ccc(COC(=O)c2cnccn2)cc1 | -1.44 | -0.802
CCOC(=O)c1c(NC(=O)c2cc([N+](=O)[O-])ccc2N2CCCCCC2)sc2c1CCCC2 | -2.4 | -0.744
Cc1ccc(-c2sc3nc(-c4ccccc4)ccc3c2N)c(C)c1 | -3.23 | -1.23
CN(C(=O)Cn1ncc2c(=O)oc3ccccc3c21)c1ccc(Br)cc1 | -6.99 | -1.72
CCOc1ccccc1C(=O)Nc1ccc(S(=O)(=O)N2CCCCC2C)cc1 (stereo unspecified) | -4.3 | -1.33
O=C(NC(=S)NN1CCOCC1)c1ccc(Br)cc1 | -1.04 | -0.33
COc1cccc(C=Nn2c(C)nnc2C)c1OC | -2.16 | -0.942
CCc1ccc(NC(=O)CCNC(=O)Cn2cnc3ccccc3c2=O)cc1 | 0.879 | 0.279
COc1cc(OC)c(CN2CCN3CCCC3C2C)cc1Br (stereo unspecified) | -2.76 | -1.21
CC1(C)COC(c2ccccc2)=N1 | -5.76 | -1.78
Cc1cc(Br)ccc1NC(=O)CCNC(=O)Cn1cnc2sc3c(c2c1=O)CCCC3 | -0.281 | -0.0893
Cc1ccc(C(=O)Oc2cccc(C(=S)N3CCOCC3)c2)cc1 | 1.48 | 0.458
N#Cc1cccn1Cc1ccccc1Cl | -4.07 | -1.1
Cc1ccc(OCC(=O)Nc2ccc(N3CCOCC3)c(Cl)c2)cc1 | -5.7 | -1.77

SMILES | corrected activity, negative = more killing [%] | z-score
O=C1C(=O)N(CCO)C(c2ccc(Br)cc2)C1=C(O)c1ccccc1 (stereo unspecified) | -2.24 | -0.856
COc1ccc2cc3cc(C(=O)NCCCN4CCN(Cc5ccccc5)CC4)oc3nc2c1 | -0.58 | -0.142
CC(C(=O)NCCCN1CCOCC1)c1ccc([N+](=O)[O-])cc1 (stereo unspecified) | -5.52 | -3.07
COc1ccc(C(=O)Nc2ccc(-c3nc4cc(C)cc(C)c4o3)cc2)cc1OC | 2.2 | 0.681
COc1ccc(OC)c(NC(=O)CSc2nc3c([nH]c4ccccc43)c(=O)n2C)c1 | -8.66 | -2.15
CN1C(=O)C(=O)C(=C(O)c2ccc(Br)cc2)C1c1ccccc1 (stereo unspecified) | -1.99 | -0.867
Cc1ccc(Cl)cc1-n1c(CCC(=O)O)ccc1-c1ccccc1 | 1.25 | 0.373
CCCNS(=O)(=O)c1ccc(F)c(C(=O)Nc2cc(C)ccc2OC)c1 | -6 | -1.62
COc1cccc(C2C3=C(CCCC3=O)NC3=C2C(=O)CCC3)c1OC | -3.89 | -1.45
C=CCNC(=O)c1ccc2snnc2c1 | -1.6 | -0.478
CC(C)(C)c1ccc(C(=O)Nc2ccc(Cl)c(NC(=O)c3ccccc3)c2)cc1 | -4.21 | -1.49
CCOc1ccc(C2C(=C(O)c3ccccc3)C(=O)C(=O)N2CCO)cc1 (stereo unspecified) | -2.61 | -0.996
CCOc1ccc(OCC)c(NC(=O)C2(S(=O)(=O)c3ccc(Cl)cc3)CC2)c1 | -4.65 | -1.32
CC1(C)CC(=O)C(CCC(=O)c2ccccc2)C(C)(C)N1 (stereo unspecified) | -2.46 | -0.733
Cc1ccc(C(=O)O)c(C(=O)Nc2cccnc2)c1 | -0.349 | -0.143
Cc1cc(C)cc(NS(=O)(=O)c2ccc3[nH]cc(C(=O)NCc4cccs4)c(=O)c3c2)c1 | -6.12 | -1.5
O=C1C2C3CC(C(Br)C3Br)C2C(=O)N1c1cccc2ccccc12 (stereo unspecified) | -3.98 | -1.41
CC(=O)c1ccc(NC(=O)c2ccc(C)c([N+](=O)[O-])c2)cc1 | -3.69 | -1.31
COc1ccc(-n2c(=S)[nH]c3cc(C(=O)Nc4cc(C(N)=O)ccc4OC)ccc3c2=O)c(OC)c1 | -3.49 | -1.11
CC(=O)SCCC(=O)N1C(C)CCCC1C(=O)O (stereo unspecified) | -3.02 | -1.19
CC(C(=O)NCCC1=CCCCC1)c1ccc([N+](=O)[O-])cc1 (stereo unspecified) | -0.521 | -0.29
COc1ccc(C=NNC(=O)c2cc(C34CC5CC(CC(C5)C3)C4)[nH]n2)cc1O | 0.0734 | 0.0321
O=C(NCc1cccc(Cl)c1)c1ccc2c(=O)n(Cc3cccc(Br)c3)c(=S)[nH]c2c1 | -6.41 | -2.04
CCOC(=O)c1ccc(CN(Cc2ccc(F)cc2)S(=O)(=O)c2cccc(Cl)c2)cc1 | -6.34 | -1.71

SMILES | corrected activity, negative = more killing [%] | z-score
COc1cc(NC(=O)C(C)Oc2cccc(Cl)c2)cc(OC)c1 (stereo unspecified) | -3.89 | -2.16
Cc1ccc(C(=O)Nc2ccc3nn(-c4cccc(Cl)c4)nc3c2)cc1[N+](=O)[O-] | -0.361 | -0.128
COc1cc(NC(=O)c2cccs2)ccc1NC(=O)c1ccccc1Cl | -4.46 | -2.48
COC(=O)c1ccc(Sc2ccc(C)cc2)c([N+](=O)[O-])c1 | -2.5 | -0.675
COc1ccc(NC(=O)C(N)=O)cc1 | -3.82 | -1.62
Cc1ccccc1N1C(=O)c2ccc(C(=O)Nc3cccc([N+](=O)[O-])c3)cc2C1=O | -3.72 | -1.15
O=C(O)CN1C(=O)c2cccc3c(Br)ccc1c23 | -4.58 | -2.46
O=C(NCc1ccccn1)c1sc2cc([N+](=O)[O-])ccc2c1Cl | -2.44 | -0.775
Cc1oc2c(C)c3oc(=O)c(C)c(C)c3cc2c1-c1ccccc1 | -1.87 | -0.558
Cc1cccc(C(=O)N2N=C(C(F)(F)F)CC2(O)C(C)(C)C)c1 (stereo unspecified) | -2.49 | -0.95
O=C1NC(=S)N(c2ccc(Cl)cc2)C(=O)C1=Cc1cc(Br)ccc1O | -3.58 | -1.85
O=C(c1ccccc1F)N1CCN(c2cc(N3CCCCC3)c(F)cc2[N+](=O)[O-])CC1 | -2.72 | -0.843
Cc1sc2nc(SCC(=O)Nc3ccc(N(C)C)cc3)[nH]c(=O)c2c1C | -4.5 | -2.5
CC1(C(=O)NCC2CCCO2)CCC(=O)N1CCc1ccccc1 (stereo unspecified) | -6.77 | -1.92
Cc1cc(NC(=O)CSc2nc3ccc(Br)cc3c3nc4ccccc4n23)no1 | -5.14 | -1.36
Cc1cc(=O)oc2ccc(Oc3ccc(C#N)cc3[N+](=O)[O-])cc12 | -0.59 | -0.183
C#CCN1C(=O)C(O)(CC(=O)c2ccc(OC)c(OC)c2)c2cc(Br)ccc21 (stereo unspecified) | -5.04 | -1.51
O=C(Cn1ccc([N+](=O)[O-])n1)Nc1ccc(I)cc1 | -4.86 | -1.51
CCOc1ccc(NC(=O)c2c(NCc3ccncc3)sc3c2CCCCC3)cc1 | -0.239 | -0.0869
O=C(c1ccc2c(=O)n(Cc3ccco3)c(=S)[nH]c2c1)N1CCOCC1 | -3.78 | -1.2
Cc1cc2oc(=O)c3c(c2c2occ(-c4ccc(Br)cc4)c12)CCC3 | -4.94 | -1.48
COc1cc(OC)c(CNc2ccc(F)cc2C)cc1Br | -7.05 | -2.24
Cc1ccccc1OCC(=O)N1N=C2CCCCC2C1(O)C(F)(F)F (stereo unspecified) | -5.48 | -2.09
COCCNC(=O)c1c[nH]c2ccc(S(=O)(=O)Nc3ccc4c(c3)OCCO4)cc2c1=O | -5.25 | -1.29

SMILES | corrected activity, negative = more killing [%] | z-score
COc1ccccc1N1CCN(C(=O)c2cnn3c(C(F)(F)F)cc(-c4ccc(C)cc4)nc23)CC1 | -4.5 | -1.43
O=c1c2cc(N3CCCCC3)ccc2[nH]c(=S)n1Cc1ccccc1 | -6.78 | -1.8
COCCN(CCOC)C(=O)c1cc2c(=O)n3ccccc3nc2s1 | -1.77 | -0.502
O=C1NC(=S)SC1=Cc1cc(Cl)ccc1O | -4.39 | -1.87
CCCCN(C)CCn1c(=S)[nH]c2cc3c(cc2c1=O)OCO3 | -6.47 | -1.71
COc1ccc(Oc2c(C(F)(F)F)oc3cc(OC(=O)c4ccc(OC)c(OC)c4)ccc3c2=O)cc1 | -1.55 | -0.672
CCCC12CN3CC(C)(CN(C1)C(=O)c1ccccc1C3=O)C2=O | -4.81 | -1.98
Cc1ccc2c(N)c(C#N)sc2n1 | -0.436 | -0.166
COC(=O)c1ccc(C=NN2CCN(c3ccccn3)CC2)cc1 | -4.57 | -2
O=C(Cn1cnc2ccccc2c1=O)NCCC(=O)NC1CCCCCC1 | -3.69 | -1.17
CCc1ccc(-c2nc3ccccc3c(C(=O)O)c2C)cc1 | -3.44 | -1.41
C#CCOc1ccc2c(c1)c(C(C)=O)c(C)n2-c1ccc(OCC)cc1 | -1.52 | -0.66
COc1ccc(C)cc1NC(=O)c1sc2nc(C)nc(N3CCCCC3C)c2c1C (stereo unspecified) | -3.27 | -1.75
Cc1cc2nc3sc(=Cc4ccc(Cl)cc4Cl)c(=O)n3c2cc1C | -1.46 | -0.755
C=CCn1c(-c2ccc3[nH]c(C)c(C)c3c2)n[nH]c1=S | -6.13 | -2.23
Cc1ccc2cccnc2c1[N+](=O)[O-] | -3.53 | -0.744
Cc1c(C(=O)Nc2ccccc2O)cccc1[N+](=O)[O-] | -4.28 | -1.61
CCN(c1ccccc1C(=O)O)S(=O)(=O)c1cccc2nsnc12 | -4.09 | -1.22
COCCCNC(=O)c1cc(OC)c(OC)c(OC)c1 | -10.8 | -2.27
CCCCOC(=O)c1ccc2c(c1)C(=O)N(c1cccc(Cl)c1)C2=O | -8.14 | -2.52
Cc1cccc(C)c1OCCNC(=O)c1cc2ccccc2o1 | -1.04 | -0.579
